# D2 antag: antagonizes the human D2 dopamine receptor. 2% of 340,000 active. inhibition, % at 10 µM. AID 485344. HEK293 TREx D2 cells, calcium flux, dopamine EC80. P14416; in the data active = inhibition above about 30%; inactive = below that, where a call was filed
# Target sequence (P14416 whole entry, looked up): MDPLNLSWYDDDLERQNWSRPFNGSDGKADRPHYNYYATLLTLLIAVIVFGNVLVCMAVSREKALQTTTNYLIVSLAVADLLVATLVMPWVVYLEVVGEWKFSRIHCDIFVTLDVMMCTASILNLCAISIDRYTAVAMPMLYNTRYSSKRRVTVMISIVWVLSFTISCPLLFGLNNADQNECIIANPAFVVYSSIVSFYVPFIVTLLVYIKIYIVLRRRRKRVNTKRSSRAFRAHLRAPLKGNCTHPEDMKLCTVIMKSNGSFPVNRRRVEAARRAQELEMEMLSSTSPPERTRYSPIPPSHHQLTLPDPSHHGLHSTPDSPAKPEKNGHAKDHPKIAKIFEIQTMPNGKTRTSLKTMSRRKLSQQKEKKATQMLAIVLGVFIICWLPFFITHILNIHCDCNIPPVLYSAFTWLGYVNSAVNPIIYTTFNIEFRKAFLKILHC
#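 Overnight-induced (tetracycline, 30 C) HEK293 T-REx cells carrying force-coupled D2 receive a no-wash calcium dye, then compound, then EC80 dopamine at 180 s; signals are read kinetically throughout.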
# D2 PAM-1: positively modulates the human D2 dopamine receptor allosterically. P14416. HEK293 T-REx D2, calcium flux, EC20 dopamine potentiation. potentiation, % at 10 µM. 0.34% of 340,000 active. AID 485347;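 active = potentiation over 3 SD above the plate norm, cut at about 30% in these data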
#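 Tetracycline-induced HEK293 T-REx cells force-coupled to calcium signalling expressed D2; compounds were pin-added after a 10 s baseline, read kinetically 180 s, then an EC20 dopamine challenge followed with a further 180 s calcium read.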
# D2 ag-1: activates the human D2 dopamine receptor; 0.084% of 360,000 active; P14416; DiscoveRx PathHunter D2 beta-arrestin, luminescence, 90 min; 100% = 57 uM dopamine signal; activation, % (test concentration not listed); in the data active = activation above about 40%; inconclusive = between about 15% and that limit
#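 DiscoveRx PathHunter D2 beta-arrestin cells (2,100/well) attached overnight, then compound-stimulated 90 min at 37 C in HBSS/10 mM HEPES/0.1% Tween-20 buffer; beta-galactosidase complementation read by luminescence after 1 h at ambient temperature. Dopamine 57 uM final (EC100) as control.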
# D2 ag-2: D2 dopamine receptor (human) agonism. P14416. HEK293 T-REx D2 cells, calcium flux agonist mode. activation, % at 2 µM. 0.53% of 340,000 active. AID 485358;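 active = activation over 3 SD above normal in the single-dose calcium agonist read, cut at about 30% in these data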
#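 Agonism is scored from calcium flux in a force-coupled, inducible HEK293 cell line expressing D2, read kinetically for 180 s after compound addition against dopamine controls.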
# D2 PAM-2: human D2 receptor positive allosteric modulation | P14416 | DiscoveRx D2 beta-arrestin cells, luminescence, 90 min; 100% = 57 uM dopamine signal | potentiation, % (concentration not given with the values) | 0.23% of 360,000 active | AID 624464; in the data active = potentiation above about 50%; inconclusive = mostly about 30% to 49%
#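 PathHunter D2 cells, attached overnight at 37 deg C, received compound in DMSO plus dopamine at EC20 (50 nM final) for 90 min at 37 deg C. Beta-arrestin recruitment was read as luminescence after 1 h with detection reagent at ambient temperature.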
# Numbers stand for hits; – = inactive; ? = inconclusive; · = no result shown. The list is not random: actives were taken first. Their share in the collection is about 2.4%.
SMILES,D2 antag,D2 PAM-1,D2 ag-1,D2 ag-2,D2 PAM-2
OCCNC(=S)Nc1ccc2nsnc2c1,30.7,–,–,–,–
CCc1cc(C(=O)N2CCN(S(=O)(=O)c3ccc(Cl)cc3)CC2)sc1C,39,–,–,–,–
Cc1cc2nc(CCN(C(=S)NCC3CCCO3)C3CCCC3)[nH]c2cc1C (stereo unspecified),31,–,–,–,–
Cc1ccc(C)c(NC(=O)N2CCN(C(=O)c3nsc4ccccc34)CC2)c1,·,–,·,–,·
CC(C)(C)c1ccc(C(=O)NC(=S)NNC(=O)c2cccs2)cc1,56,–,–,51,–
CCOC(=O)C1CCCN(Cc2nc(N)nc(Nc3ccccc3)n2)C1 (stereo unspecified),46,–,–,–,–
Oc1ccc(-c2nccc(-c3ccc(Cl)cc3Cl)n2)cc1,–,94.8,–,–,–
O=C(Nc1nc2n(n1)C(c1ccc(F)cc1)C=C(c1ccc(Cl)cc1)N2)c1ccc([N+](=O)[O-])cc1 (stereo unspecified),·,–,·,·,·
Cc1occc1C(=O)NNC(=O)c1ccccc1C(=O)O,31,–,–,–,–
COc1ccc(-c2cc([N+](=O)[O-])ccc2OCC(=O)N(C)CC(=O)Nc2ccc(C)cc2)cc1,–,–,–,–,–
CCOC(=O)c1ccc(NC(=O)C2=C(C)Nc3nc(SCc4ccc(Cl)cc4)nn3C2c2ccc(OC)cc2)cc1 (stereo unspecified),·,–,·,–,·
COc1ccc(Cl)cc1NC(=O)Cn1ncc2c3ccccc3n(Cc3ccccc3)c2c1=O,·,·,·,–,·
CCN(CC)c1ccc(NC(=O)C2CC(=O)N(Cc3ccccc3)C2)cc1 (stereo unspecified),–,–,–,–,–
CCOc1cccc(OCCOCCN(C)Cc2ccccc2)c1,30,–,–,–,–
COC(=O)c1nnn(CC(=O)Nc2c(C)cccc2C)c1N,·,–,·,–,·
COc1ccc(OC)c(/C=C/C(=O)N(C)CC(=O)Nc2ccc(N3CCOCC3)cc2)c1,40.4,–,–,–,–
CCOc1cc(C(=O)Nc2ccc3c(c2)OCO3)ccc1OCCOc1ccccc1Cl,31.8,–,–,–,–
CCN(CC)CCNC(=O)c1cc([N+](=O)[O-])c(N(C)C)cc1OC,94,–,–,–,–
Nc1c(C(=O)CSc2n[nH]c(-c3ccccc3Br)n2)c(=O)[nH]c(=O)n1C1CC1,–,–,–,–,–
Cc1ccc(S(=O)(=O)C(CNS(=O)(=O)c2ccc(F)c(C(F)(F)F)c2)c2ccco2)cc1 (stereo unspecified),·,–,·,–,·
O=C(C1CCN(S(=O)(=O)c2cccc3nsnc23)CC1)N1CCn2c1nc1ccccc12,·,·,–,·,–
Cc1cccc(C(=O)NCCC(=O)N2CCc3ccccc3C2)c1,32.1,–,–,–,–
COc1ccccc1N1CCN(C(=S)Nc2ccccc2)CC1,47,–,–,–,–
CCOC(=O)c1c(-c2ccc(C)cc2)csc1NC(=O)c1nc(SC(C)C)ncc1Cl,·,–,·,–,·
CC(CCc1ccccc1)NC(=O)c1ccccc1C(=O)O (stereo unspecified),–,–,–,30,–
SMILES,D2 antag,D2 PAM-1,D2 ag-1,D2 ag-2,D2 PAM-2
COC(=O)c1ccccc1NC(=O)CSc1nnc(-c2ccc(C)cc2)o1,–,31.1,·,–,·
CCOC(=O)c1ccc(NC(=O)CC2C(=O)N(c3ccccc3)C(=O)N2C2CCCCC2)cc1 (stereo unspecified),·,–,·,–,·
Cc1nnc2n1N=C(c1ccc(OC(F)F)cc1)C(C)S2 (stereo unspecified),56.3,–,–,–,–
COC(=O)c1ccc(/C=C/c2c(-c3ccc(OC)cc3)oc3ccccc23)cc1,47,–,–,–,–
COc1ccc2c(c1)Sc1ccccc1N2CCN(C)C,40,·,–,–,–
Cc1ccc(-c2nn(CC(=O)NC3CCCC3)c3c2cnc2ccc(F)cc23)cc1C,·,–,·,–,·
O=C1C=C(c2ccccc2)CC(c2cccs2)C1n1cnc([N+](=O)[O-])c1 (stereo unspecified),–,–,–,–,–
CCOC(=O)c1sc(NC(=O)c2cc(-c3ccc(F)cc3)on2)c(C(=O)OCC)c1C,·,–,·,–,·
CCN1CCc2c(sc(NC(=O)c3ccc(S(=O)(=O)N(CC)c4ccccc4)cc3)c2C(N)=O)C1,–,–,–,52,–
O=C(CN1C(=O)COc2ccc(S(=O)(=O)N3CCCC3)cc21)N1CCCC1,–,–,–,–,–
Cc1ccc2nc(N3C(=O)C(O)=C(C(=O)c4ccco4)C3c3ccc(O)cc3)sc2c1 (stereo unspecified),–,–,·,–,·
Cc1ccc(S(=O)(=O)c2nnn3c2nc(NC2CCN(Cc4ccccc4)CC2)c2ccccc23)cc1C,–,37,–,–,–
CCCCc1nn2c(C)c(-c3ccc(OCC)cc3)nc2s1,·,–,·,–,·
CC(=O)N(c1ccc2oc(=O)sc2c1)S(=O)(=O)c1ccccc1,–,–,–,–,?
COc1ccccc1C(=O)COC(=O)CCN=C1NS(=O)(=O)c2ccccc21,–,–,–,–,–
CCN1/C(=C/c2ccc3cc(C)ccc3[n+]2CC)Sc2cc(C)ccc21,35,–,–,–,–
CN(CC(=O)Nc1cc(S(=O)(=O)N2CCCC2)ccc1Cl)Cc1ccc2c(c1)OCO2,31.7,–,–,–,–
COc1ccc(NC(=O)c2ccc(S(=O)(=O)N3CCCCCC3)cc2)c(OC)c1,–,–,–,–,–
O=[N+]([O-])c1cc(Cl)ccc1NCCNc1ncc(C(F)(F)F)cc1Cl,36.2,–,–,–,–
Cc1ccc(Cc2nc3ccccc3nc2SCC(=O)N2CCCCC2C)cc1 (stereo unspecified),·,–,·,–,·
CCOC(=O)CNC(=O)c1sc(NC(=O)/C=C/c2ccccc2)nc1C,33.8,–,–,–,–
Cc1cc(NC(=O)Nc2ccc(F)cc2F)n(C)n1,–,–,–,–,–
CCOC(=O)NN1C(=O)c2ccccc2NC1c1ccccn1 (stereo unspecified),37.7,·,–,–,–
CNC(=S)N(CCc1cccc(C)c1)Cc1cc2cc(OC)c(OC)cc2[nH]c1=O,30.3,–,–,–,–
O=C(NCc1ccccc1Cl)NC(=O)c1ccccc1,33.4,–,–,–,–
SMILES,D2 antag,D2 PAM-1,D2 ag-1,D2 ag-2,D2 PAM-2
Cc1cccc(N2CCN(S(=O)(=O)c3ccc4c(c3)NC(=O)CO4)CC2)c1C,–,–,–,–,–
CCn1cc(C(=O)NCCc2ccc(OC)c(OC)c2)c(=O)c2cc(S(=O)(=O)N3CCOCC3)ccc21,–,–,–,–,–
O=C(NC(=O)N1CCCCCC1)c1ccc(Cl)cc1,32,–,–,–,–
O=C(NCc1ccc(Cl)cc1)C1CCCN(c2cnccn2)C1 (stereo unspecified),36,–,–,–,–
Cc1cccc(NC(=O)CCS(=O)(=O)c2ccc3c(c2)NC(=O)CS3)n1,38.8,–,–,–,–
CCOC(=O)c1c(S(=O)(=O)NCCc2cccs2)c(C)n(C)c1C,–,–,–,–,–
CN1CCN(c2nc(-c3ccccc3Cl)nc3ccccc23)CC1,–,–,–,–,–
